# Bioassay records as filed in PubChem BioAssay.
# Many of the other results were omitted from the sample, so hits are more common in it than they were.
# NS1 function inh: blocks influenza NS1 protein function; Potency, µM (highest dose often 46.1 µM), without a hit: top-dose activity, positive = more growth; 0.4% of 270,000 active; AID 2326; calls by dose curve; note: potency is the fitted concentration of half-maximal effect; actives are rising curves; nearly all actives have a fitted effect of over 50% in size
#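 Growth recovery, yeast-based: influenza A NS1 expressed in S. cerevisiae causes slow growth, and suppressors are detected by OD600. The parent strain without NS1 is used as positive control.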
# Tb PYK inh: blocks Trypanosoma brucei pyruvate kinase. 0.12% of 410,000 active. Potency, µM (doses to about 76.8 µM), without a hit: at the top dose activity, negative = inhibition, most hits filed as inhibitors. AID 624173. TbPYK enzyme, Kinase-Glo Plus ATP luminescence, 45 min; note: potency is the fitted concentration of half-maximal effect; % is set by controls: 0 for no effect and ±100 for the full control effect; nearly all actives have a fitted effect of over 50% in size
#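 ADP (130 uM final) triggers the TbPYK reaction after compound addition; incubation is 45 min at room temperature. Kinase-Glo Plus is then added and luminescence imaged. Normalized data are fitted to concentration-effect curves.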
# SARS PLpro yeast: SARS-CoV PLP inhibition in yeast | 0.19% of 330,000 active | AID 485353 | Potency, µM (series often up to 32.9 µM), for inactives: at the highest dose activity, positive = growth rescue, usual class: activators | S. cerevisiae expressing SARS-CoV PLpro, growth rescue; calls by dose curve; note: potency is the fitted concentration of half-maximal effect; 0% is about no effect; nearly all actives have a fitted effect of over 55% in size
# Cycloheximide cs: counter-screen hit for Shiga toxin inhibitors, cycloheximide; max response, %; 12% of 300,000 active; cell reporter, cycloheximide protein synthesis inhibition counterscreen; AID 2314; in the data active = max response mostly above about 13%, no sharp cut-off; inactive = mostly below about 14%; note: read at 38.3 µM for the half of the compounds with a filed dose; 0% is about no effect
# LmPK inh: inhibitors of Leishmania mexicana pyruvate kinase; purified LmPK, Kinase-Glo ATP luminescence, 1 h; Potency, µM (doses to about 57.5 µM), for the others: top-dose activity change, negative = inhibition, most hits filed as inhibitors; 0.37% of 290,000 active; AID 1721; note: potency is the fitted concentration of half-maximal effect; % is set by controls: 0 for no effect and ±100 for the full control effect
# Target sequence (Q27686 whole entry, looked up): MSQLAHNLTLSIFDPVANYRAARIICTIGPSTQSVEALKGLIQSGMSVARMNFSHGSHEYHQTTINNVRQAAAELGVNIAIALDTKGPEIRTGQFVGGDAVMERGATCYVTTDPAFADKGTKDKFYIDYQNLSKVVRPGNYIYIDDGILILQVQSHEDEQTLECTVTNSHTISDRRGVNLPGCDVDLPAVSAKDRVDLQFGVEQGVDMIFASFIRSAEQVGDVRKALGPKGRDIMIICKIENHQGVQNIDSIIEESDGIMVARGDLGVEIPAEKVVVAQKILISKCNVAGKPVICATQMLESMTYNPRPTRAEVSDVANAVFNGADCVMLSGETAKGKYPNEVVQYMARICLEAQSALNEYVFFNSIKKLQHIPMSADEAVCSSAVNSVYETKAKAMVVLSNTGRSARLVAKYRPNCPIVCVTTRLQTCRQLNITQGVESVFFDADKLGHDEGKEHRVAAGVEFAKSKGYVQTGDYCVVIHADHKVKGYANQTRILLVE
#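 Pyruvate kinase activity monitored as ATP production (luciferase luminescence). Conditions: 0.1 nM enzyme, 0.5 mM PEP, 0.1 mM ADP, 1 h, RT; normalized against uninhibited and no-enzyme wells.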
# Shiga toxin inh: blocks Shiga toxin action in Vero cells. Vero cells, Shiga toxin protein synthesis inhibition reporter. 9.2% of 290,000 active. inhibition, % at 38.7 µM. AID 2315; in the data active = inhibition mostly above about 28%, no sharp cut-off; inactive = mostly below about 43%; note: 0% is about no effect
# The depositor's hits bear a star; ? = inconclusive; . = no result shown; + = active, no number; [ ] = remark or other dose. Unless noted, calls come from the whole dose curve; as a rule, active = well fitted curve in the direction sought with a large enough effect; inconclusive = small, poorly fitted or top-dose-only effect, or another doubt; inactive = no such curve, though single readings can be large; an effect the other way counts as inactive or inconclusive.
SMILES,NS1 function inh,Tb PYK inh,SARS PLpro yeast,Cycloheximide cs,LmPK inh,Shiga toxin inh
CCCCNc1nc2cccnc2s1,-0.8%,9.8%,-2.1%,22.3*,-0.7%,61.7*
CCCCn1cnc2cc(NCc3cccc(OC)c3O)ccc21,-19.3%,-12.7%,-1.9%,18.8*,1.6%,103.1*
Cc1c(NC(=O)c2cc(S(=O)(=O)N3CCCCC3)ccc2Cl)c(=O)n(-c2ccccc2)n1C,.,-3.9%,6.4%,.,.,.
COc1c(Cl)cc(Cl)cc1/C=C/C(=O)c1ccc(NC(=O)c2cccs2)cc1,8.0%,-3.0%,0.6%,30.1*,-1.8%,40.0*
CCOc1ccc(C2=NNC(c3cccs3)=Nc3ccc(OCC)cc32)cc1,5.5%,.,-7.8%,3.8,0.9%,29.7*
CCc1nnc(NS(=O)(=O)c2ccc(NC(=O)c3cccc([N+](=O)[O-])c3)cc2)s1,21.7%,-6.3%,4.9%,-1.4,5.4%,-7.1
Cn1nnnc1SCc1ccc(C(=O)Nc2nccs2)cc1,-0.7%,2.8%,-10.5%,37.5*,-6.9%,51.2*
Cc1ccc(-c2cc(C(=O)N3CCN(c4ccccc4O)CC3)c3ccccc3n2)o1,-58.0%,-8.3%,-11.5%,35.3*,-6.4%,65.8*
COc1ccc(C(CC(=O)Nc2ccccn2)N2Cc3ccccc3C2=O)cc1 (stereo unspecified),-4.0%,0.8%,-0.1%,30.3*,0.1%,88.0*
COCC(=O)N(Cc1cc2ccccc2[nH]c1=O)c1ccc(OC)cc1,-6.5%,-4.4%,4.6%,-2.5,1.7%,-7.1
Cc1ccccc1NC(=O)CCNS(=O)(=O)c1ccc2c(c1)CCC(=O)N2,2.9%,-20.8%,-2.6%,-2.0,0.2%,-2.2
CCC(=O)NC(c1cccs1)c1cc(Br)c2cccnc2c1O (stereo unspecified),.,.,-0.3%,.,.,.
Cc1ccc(NC(=O)Cn2c(=O)n(CCc3ccccc3)c(=O)c3c4c(sc32)CCCC4)c(C)c1,.,-4.2%,.,.,.,.
O=C(/C=C/Nc1ccc(F)cc1)c1cccs1,.,-13.5%,.,.,.,.
COC(=O)[C@]1(C)N[C@H](CN(C)C(=O)COc2ccccc2)[C@@H]2C(=O)N(C)C(=O)[C@@H]21,.,0.0%,-0.3%,.,.,.
CC(=O)Nc1ccc(NC(=O)CCn2c(=S)oc3ccccc32)cc1,.,0.1%,0.8%,-1.8,1.5%,3.0
O=S(=O)(CCc1nc2ccccc2s1)c1ccc(Cl)cc1,4.3%,1.3%,-0.3%,-2.1,3.9%,-11.2
Cc1ccc(-n2ncc(Cl)c2C(=O)NC2CC2)cc1,-7.3%,-9.8%,-0.6%,49.4*,-12.6%,93.4*
COC(=O)c1ccc(N)c(N=CC2=C(O)CC(C)(C)CC2=O)c1,26.2%,-0.2%,25.2%,50.2*,0.8%,18.7*
COc1cc2c(cc1OC)C(CNC(=O)C=Cc1cc(OC)c(OC)c(OC)c1)C2 (stereo unspecified),.,2.5%,.,.,.,.
CC1=CC(=NOS(=O)(=O)c2ccc(C)cc2)CC(C)(C)C1,.,-9.5%,.,.,.,.
Cn1c(/N=C/c2ccc3c(c2)OCO3)nc2ccccc21,9.3%,-15.4%,6.1%,-1.4,12.6µM*,-2.7
COc1ccc(S(=O)(=O)N(CC(=O)NN=C2CCN(C)CC2)c2ccc(C)cc2)cc1OC,27.1%,-2.1%,-6.7%,-3.0,-6.2%,-35.7
CC(C)(C)OC(=O)N1CCC[C@H]1C(=O)OCC(=O)Nc1cc(S(C)(=O)=O)ccc1Cl,.,5.2%,0.3%,.,.,.
COC[C@@H](c1ccc(C(F)(F)F)cc1)N1CCN(C2(C)CCN(C(=O)c3c(C)ncnc3C)CC2)C[C@@H]1C,.,0.0%,.,.,.,.
SMILES,NS1 function inh,Tb PYK inh,SARS PLpro yeast,Cycloheximide cs,LmPK inh,Shiga toxin inh
CC(=O)Nc1ccc(NC(=O)c2cc(-c3ccccc3)nc3ccccc23)cc1,11.4%,-1.4%,-1.5%,3.1,0.5%,14.9
CSCc1ccc(C(=O)NCc2ccccc2)cc1,-5.5%,0.8%,26.9%,31.0*,0.0%,27.3
CC(=O)Nc1cccc(C(=O)/C=C/c2ccc[nH]2)c1,-3.9%,-4.1%,-0.9%,26.4*,-2.5%,53.6*
COc1ccc(-c2oc3c(c2C#CC(C)(C)O)C(OCCO)CC3)cc1 (stereo unspecified),.,0.6%,.,.,.,.
CCCCc1ccc(-n2c(Cc3cccs3)n[nH]c2=S)cc1,11.2%,7.94µM*,-3.3%,-7.6,-6.2%,-13.6
Cc1cc(C)c(C#N)c(SCc2ccc(F)cc2)n1,-3.1%,4.1%,0.0%,-3.4,-3.2%,6.8
O=C1CC(c2ccco2)Sc2nc3ccccc3n21 (stereo unspecified),-63.0%,-13.3%,-2.4%,35.8*,-11.2%,82.2*
Cc1cc(C(=O)N2CCCC(Nc3ccccc3)C2)c2ccc(F)cc2n1 (stereo unspecified),1.2%,-0.1%,2.0%,-3.2,-9.2%,20.9
Cc1cccc(NC(=O)Cn2cc(S(=O)(=O)N3CCCC3)c(S(=O)(=O)N3CCCC3)c2)c1C,.,3.4%,.,.,.,.
Cc1nc(NC(=O)COC(=O)CCS(=O)(=O)c2ccccc2Cl)c(Cl)cc1Cl,-8.8%,0.5%,-1.9%,4.1,0.3%,-13.3
CC(C)(C)c1csc(NC(=O)CSC2=NCCS2)n1,?,-1.9%,-3.3%,12.3,2.0%,15.8
O=S(=O)(c1ccc(=S)[nH]c1)N1CCCCCC1,.,-1.6%,6.1%,.,.,.
O=C(Oc1cccc(NC(=O)c2cccs2)c1)c1cccc(S(=O)(=O)N2CCCC2)c1,?,1.2%,-14.0%,13.6*,0.0%,38.2
C=CCNC(=O)c1c(Cl)cnn1-c1ccc(C)cc1,-6.3%,-0.2%,2.3%,44.2*,1.7%,69.2*
COc1ccc(OC)c(NC(=O)c2ccc(-c3nc(CSc4ccccc4)c(C)o3)cc2)c1,.,-0.2%,.,.,.,.
COC(=O)C1CCN(C(=O)c2cc3ccccc3oc2=O)CC1,-3.7%,-1.7%,2.6%,32.7*,1.0%,47.7*
Cc1ccc(/C=N/N2C(=O)C3C(C2=O)C2C=CC3C23CC3)o1 (stereo unspecified),-4.8%,3.1%,-14.3%,17.6*,-1.2%,13.6
COc1ccc(/C=N/OCC(=O)Nc2nc3ccccc3s2)cc1,11.3%,-2.1%,-36.9%,34.1*,-2.1%,+
CCOc1ccc(CNC(=O)c2cc3ccccn3n2)cc1,.,-9.6%,.,.,.,.
CCOc1ccccc1NC(=O)c1cn(C2CCCCC2)c(=O)c2c1c1ccccc1n2C,.,1.1%,.,.,.,.
COc1cccc(/C=N/Nc2ccc([N+](=O)[O-])cn2)c1O,-65.5%,1.5%,-10.4%,39.8*,-13.8%,90.8*
CC1(C)CC(=O)C(C=Nc2cc(C(=O)c3ccccc3)ccc2N)=C(O)C1,1.2%,-6.6%,-15.4%,23.7*,5.9%,100.6*
COc1ccc(S(=O)(=O)N2CCOCC2)cc1NC(=O)CCNC(=O)c1ccc([N+](=O)[O-])cc1,.,-0.2%,-9.6%,.,.,.
O=[N+]([O-])c1cccc(NC(=S)NCCc2ccccc2)c1,-29.5%,-5.3%,-66.5%,39.4*,5.8%,60.2*
CCOC(=O)Cc1csc(NC(=O)/C=C\c2ccccc2)n1,.,5.1%,-3.7%,31.6*,0.7%,52.9*
CCn1c(SCC(=O)N/N=C(\C)c2ccco2)nnc1-c1ccccc1,1.7%,-3.8%,0.0%,-1.8,-0.9%,16.5
O=C1CCC(/C=C/c2ccccc2)=NN1Cc1ccccc1Cl,1.1%,4.8%,-1.6%,-3.5,1.5%,-19.1
CCOC(=O)C1=C(COC(=O)[C@@H]2CCCN2S(=O)(=O)c2ccc(C)cc2)NC(=O)NC1C (stereo partly specified),13.0%,-1.3%,-0.8%,12.1*,1.1%,9.8
CCCCC(=O)O[C@]1(C(=O)CO)CCC2C3CCC4=CC(=O)CCC4(C)C3C(O)CC21C (stereo partly specified),.,-3.0%,.,.,.,.
